# Results taken from PubChem BioAssay (NCATS).
# Several values for one entry are separate records, joined by “and”; a condition that tells them apart may be missing. Equal entries are not always repeated. Results filed as inconclusive are left out. A number with no mark means an inactive call. Activity calls are given as the source filed them. Calls come from the whole dose curve; as a rule, active = well fitted inhibition curve with a large enough effect; inconclusive = small, poorly fitted or top-dose-only effect; inactive = flat fitted curve, though single readings scatter.
# Columns and labels:
# CRL-7250 = normal cell line; test: Cytotoxic Profiling of Annotated Libraries Using Quantitative High-Throughput Screening (AID 1296008); conditions: Five cell lines viability, CellTiter-Glo ATP luminescence, 48-72 h; max response: hits give low values; for max response: % is set by controls: 0 for no effect and ±100 for the full control effect
# How it was run: (§1)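 Cytotoxicity was measured as CellTiter-Glo ATP luminescence, read after 10 min at room temperature. Compound treatment of the cells lasted 48 or 72 hr at 37 degrees Celsius in a qHTS format.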
# HEK293 = test: as above; conditions: Five cell lines viability, CellTiter-Glo ATP luminescence, 48-72 h; max response: hits give low values
# How it was run: as §1
# HaCat [1] = test: as above; conditions: Five cell lines viability, CellTiter-Glo ATP luminescence, 48-72 h; max response: hits give low values
# How it was run: as §1
# KB-3-1 = test: as above; conditions: Five cell lines viability, CellTiter-Glo ATP luminescence, 48-72 h; max response: hits give low values
# How it was run: as §1
# NIH3T3 = test: as above; conditions: Five cell lines viability, CellTiter-Glo ATP luminescence, 48-72 h; max response: hits give low values
# How it was run: as §1
# MCC-13 = test: qHTS assay to identify novel small-molecules to repurpose for Merkel cell carcinoma treatment (AID 1296009); conditions: MCC and control cell lines, CellTiter-Glo viability, 72 h; series mostly up to 46 µM
# How it was run: (§2)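 Cell viability, measured as CellTiter-Glo luminescence, was normalized between DMSO and no-cell wells. The cells had been exposed to 8- or 11-point compound dilutions for 72 hr at 37 degree celsius.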
# TAB165 = test: qHTS profiling for inhibitors of Plasmodium falciparum proliferation (AID 504749); conditions: P. falciparum in erythrocytes, SYBR Green DNA, 72 h; series mostly up to 28.7 µM
# How it was run: (§3)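 SYBR Green fluorescence of parasite DNA, read after lysis and overnight dark incubation, measured growth over 72 h in erythrocyte culture at 0.3% parasitemia and 2.5% hematocrit. Data normalised to DMSO and 0.29 uM artemisinin, with plate-drift correction.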
# HACAT [2] = test: qHTS assay to identify novel small-molecules to repurpose for Merkel cell carcinoma treatment (AID 1296009); conditions: MCC and control cell lines, CellTiter-Glo viability, 72 h; at 44.8 µM (top of the series) unless noted
# How it was run: as §2
# HEK293T = test: as above; conditions: MCC and control cell lines, CellTiter-Glo viability, 72 h; at 44.8 µM (top of the series) unless noted
# How it was run: as §2
# W2 = test: qHTS profiling for inhibitors of Plasmodium falciparum proliferation (AID 504749); conditions: P. falciparum in erythrocytes, SYBR Green DNA, 72 h; series mostly up to 28.7 µM
# How it was run: as §3
# Note: nearly all actives have a fitted effect of over 60% in size.
# Potency is the fitted concentration of half-maximal effect.
smiles,measurement,setting,value
CC(C)CN(C[C@H](O)[C@H](Cc1ccccc1)NC(=O)O[C@H]1CCOC1)S(=O)(=O)c1ccc(N)cc1,max response,CRL-7250,0.909%
same,max response,HEK293,-14.4%
same,max response,HaCat [1],-15.1%
same,outcome,KB-3-1,inactive
same,max response,NIH3T3,1.75%
same,Potency,MCC-13,inactive
CC[C@H](C)C(=O)O[C@H]1C[C@H](O)C=C2C=C[C@H](C)[C@H](CC[C@@H](O)C[C@@H](O)CC(=O)O)[C@H]21,max response,CRL-7250,-6.33%
same,max response,HEK293,0.44%
same,max response,HaCat [1],-9.82%
same,max response,KB-3-1,7.09% and -6.87%
same,max response,NIH3T3,-3.34%
same,Potency,MCC-13,inactive
NC[C@H]1O[C@H](O[C@@H]2[C@@H](O)[C@@H](O[C@H]3O[C@H](CO)[C@@H](O)[C@H](N)[C@@H]3O)[C@H](N)C[C@@H]2N)[C@H](O)[C@@H](O)[C@H]1O,max response,CRL-7250,-1.7%
same,max response,HEK293,-2.16%
same,max response,HaCat [1],-1.4%
same,max response,KB-3-1,4.43%
same,max response,NIH3T3,-1.04%
same,Potency,MCC-13,inactive
CC(C)CN(C[C@@H](O)[C@H](Cc1ccccc1)NC(=O)O[C@H]1CO[C@H]2OCC[C@H]21)S(=O)(=O)c1ccc(N)cc1,Potency,TAB165,inactive
same,max response,CRL-7250,-22%
same,max response,HEK293,-18.9%
same,max response,HaCat [1],-16.8%
same,outcome,KB-3-1,inactive
same,outcome,NIH3T3,inactive
same,Potency,MCC-13,inactive
COc1cc(N2CCN(C)CC2)ccc1Nc1nc(N)c(C(=O)c2c(Cl)cccc2Cl)s1,max response,CRL-7250,-21%
same,Potency,HEK293,23.5 µM (active)
same,outcome,HaCat [1],inactive
same,max response,KB-3-1,-5.11%
same,outcome,HACAT [2],inactive
same,Potency,MCC-13,inactive
Cc1cc(C(C)Nc2ccccc2)c2nc(N3CCOCC3)cc(=O)n2c1 (configuration not stated),max response,CRL-7250,-10.1%
same,max response,HEK293,-5.74% and -23.1%
same,max response,HaCat [1],-24%
same,outcome,KB-3-1,inactive
same,Potency,NIH3T3,4.61 µM (active)
same,Potency,MCC-13,inactive
CCOC(=O)[C@H]1O[C@H]1C(=O)N[C@@H](CC(C)C)C(=O)NCCC(C)C,max response,CRL-7250,-2.98%
same,outcome,HEK293,inactive
same,max response,HaCat [1],-0.586%
same,max response,KB-3-1,0.158%
same,max response,NIH3T3,1.05%
same,outcome,HEK293T,inactive
same,Potency,MCC-13,inactive
CC(C)=CCCC(C)=CCCC(C)=CCCC(C)=CCCC(C)=CCCC(C)=CCCC(C)=CCCC(C)=CCCC(C)=CCO,max response,CRL-7250,0.939%
same,max response,HEK293,-3.76%
same,max response,HaCat [1],1.51%
same,max response,KB-3-1,4.17%
same,max response,NIH3T3,-3.52%
same,Potency,MCC-13,inactive
OC[C@H]1O[C@@H](OCCc2ccc(O)cc2)[C@H](O)[C@@H](O)[C@H]1O,max response,CRL-7250,-2.13%
same,max response,HEK293,0.731%
same,max response,HaCat [1],-11.4%
same,max response,KB-3-1,-11.7%
same,max response,NIH3T3,2.07%
same,Potency,MCC-13,inactive
C[C@H]1COC2=C1C(=O)C(=O)c1c2ccc2c1CCCC2(C)C,max response,CRL-7250,-3.27%
same,max response,HEK293,-0.441%
same,max response,HaCat [1],3.37%
same,max response,KB-3-1,-1.52%
same,outcome,NIH3T3,inactive
same,Potency,MCC-13,inactive
Cc1c(C(=O)Nc2ccc(N3C[C@@H](C)O[C@@H](C)C3)nc2)cccc1-c1ccc(OC(F)(F)F)cc1,max response,CRL-7250,-6.66%
same,Potency,HEK293,5.26 µM (active)
same,Potency,HaCat [1],9.35 µM (active)
same,max response,KB-3-1,-8.91%
same,Potency,NIH3T3,20.9 µM (active)
same,Potency,MCC-13,inactive
CC(NCCc1ccc(O)cc1)C(O)c1ccc(O)cc1 (configuration not stated),max response,CRL-7250,-0.502%
same,max response,HEK293,3.14%
same,max response,HaCat [1],-0.381%
same,max response,KB-3-1,-1.97%
same,outcome,NIH3T3,inactive
same,Potency,MCC-13,inactive
CCNC(=O)CCCC=CC[C@@H]1[C@H](C=CC(O)CCc2ccccc2)[C@@H](O)C[C@@H]1O (some centres not stated),max response,CRL-7250,-10.2%
same,max response,HEK293,-24.5%
same,max response,HaCat [1],4.63%
same,max response,KB-3-1,9.82%
same,max response,NIH3T3,-1.84%
same,Potency,MCC-13,inactive
O=C1C(CCC(O)c2ccc(F)cc2)C(c2ccc(O)cc2)N1c1ccc(F)cc1 (configuration not stated),Potency,TAB165,inactive
same,Potency,W2,inactive
same,max response,CRL-7250,-5.06%
same,outcome,HEK293,inactive
same,max response,HaCat [1],3.02%
same,max response,KB-3-1,-2.23%
same,max response,NIH3T3,1.16%
same,outcome,HEK293T,inactive
same,Potency,MCC-13,inactive
CC[C@@H]([C@H](C)O)n1ncn(-c2ccc(N3CCN(c4ccc(OCC5CO[C@@](Cn6cncn6)(c6ccc(F)cc6F)C5)cc4)CC3)cc2)c1=O (some centres not stated),max response,CRL-7250,-19.5%
same,Potency,HEK293,14.8 µM (active)
same,max response,HaCat [1],-20.3%
same,max response,KB-3-1,-2.24%
same,max response,NIH3T3,-23.9%
same,Potency,MCC-13,inactive
CC1(COc2ccc3c(c2)ncn3-c2ccc3cccc(N4CCC(N)CC4)c3n2)COC1,Potency,CRL-7250,11.6 µM (active)
same,Potency,HEK293,7.43 µM (active) and 8.2 µM (active)
same,Potency,HaCat [1],20.6 µM (active)
same,Potency,KB-3-1,5.9 µM (active)
same,Potency,NIH3T3,2.96 µM (active)
same,Potency,MCC-13,18.7 µM (active)
CN1CCN2c3ncccc3Cc3ccccc3C2C1 (configuration not stated),Potency,TAB165,inactive
same,max response,CRL-7250,-0.363%
same,max response,HEK293,-5%
same,max response,HaCat [1],-6.78%
same,max response,KB-3-1,-7.74% and 1.92%
same,outcome,NIH3T3,inactive
same,Potency,MCC-13,inactive
COc1cc(Cl)cn2c(-c3cccc(NC4CNC4)n3)cnc12,max response,CRL-7250,-2.6%
same,max response,HEK293,-13.3%
same,max response,HaCat [1],-3.22%
same,max response,KB-3-1,-0.178%
same,max response,NIH3T3,4.3%
same,Potency,MCC-13,inactive
CCCCOCCOc1nc(-c2ccc(C(=O)O)c(F)c2)sc1C,max response,CRL-7250,-34.6%
same,max response,HEK293,-11.4%
same,max response,HaCat [1],-22%
same,max response,KB-3-1,-5.21%
same,max response,NIH3T3,-20.6%
same,Potency,MCC-13,inactive
O=c1[nH]c(=O)n([C@H]2C[C@@H](O)[C@@H](CO)O2)cc1I,max response,CRL-7250,-2.59%
same,max response,HEK293,-22.9%
same,max response,HaCat [1],1.35%
same,outcome,KB-3-1,inactive
same,max response,NIH3T3,3.2%
same,Potency,MCC-13,inactive
CS(=O)(=O)c1ccc(C2=C(c3ccccc3)C(=O)OC2)cc1,Potency,TAB165,inactive
same,Potency,W2,inactive
COc1c(C)c2c(c(O)c1CC=C(C)CCC(=O)OCCN1CCOCC1)C(=O)OC2,Potency,TAB165,5.01 µM (active)
same,Potency,W2,6.01 µM (active)
O=C(O)CCC=CCC[C@@H]1[C@H](N2CCCCC2)[C@@H](O)C[C@@H]1OCc1ccc(-c2ccccc2)cc1,outcome,CRL-7250,inactive
same,outcome,HaCat [1],inactive
same,outcome,KB-3-1,inactive
same,max response,NIH3T3,3.59%
same,outcome,HACAT [2],inactive
same,Potency,MCC-13,inactive
CC=C1C2C=C(C)CC1(N)c1ccc(=O)[nH]c1C2 (configuration not stated),max response,CRL-7250,3.51%
same,outcome,HaCat [1],inactive
same,max response,KB-3-1,3.2%
same,max response,NIH3T3,-12.9%
same,outcome,HACAT [2],inactive
same,Potency,MCC-13,inactive
